Test results taken from PubChem BioAssay (EPA / NIEHS).
Calls of active or inactive are those of the source. How the source made its calls: active means hit-call score of the fitted dose curve at least 0.9, where 1 is the maximum; inactive means score below 0.9.

What was measured:
[1] = read-out: Macrophage colony-stimulating factor (MCSF), CSF1 (gene 1435); test: BSK_CASM3C_MCSF: BioMAP Diversity Plus: CASM3C Assay for Macrophage colony-stimulating factor (MCSF) Biomarker Activity (AID 2283044); conditions: primary human coronary artery smooth muscle cells; actives raise or lower the signal;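 further: M-CSF protein amount quantified by ELISA after 24 h exposure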
[2] = read-out: Low-density lipoprotein receptor (LDLR), LDLR (gene 3949); test: BSK_CASM3C_LDLR: BioMAP Diversity Plus: CASM3C Assay for Low-density lipoprotein receptor (LDLR) Biomarker Activity (AID 2283045); conditions: primary human coronary artery smooth muscle cells; actives raise or lower the signal;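 further: LDLR protein level on the cell surface quantified by ELISA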
[3] = read-out: Monocyte Chemoattractant Protein-1 (MCP1), CCL2 (gene 6347); test: BSK_CASM3C_MCP1: BioMAP Diversity Plus: CASM3C Assay for Monocyte Chemoattractant Protein-1 (MCP1) Biomarker Activity (AID 2283046); conditions: primary human coronary artery smooth muscle cells; actives raise or lower the signal;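 further: MCP-1 level quantified by ELISA 24 h after dosing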
[4] = BSK_CASM3C_Proliferation: Cell Proliferation Assessment in the BioMAP Diversity Plus: CASM3C Assay (AID 2283047); conditions: primary human coronary artery smooth muscle cells;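 further: sulforhodamine B total protein stain as relative cell number at 560 nm; sub-confluent cells exposed 48 h before staining; fitted both ways against DMSO so gain or loss of cell number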
[5] = read-out: Monokine induced gamma interferon (MIG), CXCL9 (gene 4283); test: BSK_CASM3C_MIG: BioMAP Diversity Plus: CASM3C Assay for Monokine induced gamma interferon (MIG) Biomarker Activity (AID 2283048); conditions: primary human coronary artery smooth muscle cells; actives raise or lower the signal;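 further: MIG protein level measured by ELISA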
[6] = read-out: serum amyloid A (SAA), SAA1 (gene 6288); test: BSK_CASM3C_SAA: BioMAP Diversity Plus: CASM3C Assay for serum amyloid A (SAA) Biomarker Activity (AID 2283049); conditions: primary human coronary artery smooth muscle cells; actives raise or lower the signal;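 further: SAA protein level quantified by ELISA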
[7] = BSK_CASM3C_SRB: Viability Assessment in the BioMAP Diversity Plus: CASM3C Assay (AID 2283050); conditions: primary human coronary artery smooth muscle cells
[8] = read-out: Thrombomodulin, THBD (gene 7056); test: BSK_CASM3C_Thrombomodulin: BioMAP Diversity Plus: CASM3C Assay for Thrombomodulin Biomarker Activity (AID 2283051); conditions: primary human coronary artery smooth muscle cells; actives raise or lower the signal;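 further: thrombomodulin protein level measured by ELISA 24 h after dosing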
[9] = read-out: Tissue Factor, F3 (gene 2152); test: BSK_CASM3C_TissueFactor: BioMAP Diversity Plus: CASM3C Assay for Tissue Factor Biomarker Activity (AID 2283052); conditions: primary human coronary artery smooth muscle cells; actives raise or lower the signal;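 further: cell surface tissue factor protein level read by ELISA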
[10] = read-out: Interferon-gamma inducible Protein 10 (IP10), CXCL10 (gene 3627); test: BSK_hDFCGF_IP10: BioMAP Diversity Plus: hDFCGF Assay for Interferon-gamma inducible Protein 10 (IP10) Biomarker Activity (AID 2283053); conditions: primary human foreskin fibroblasts; actives raise or lower the signal
Summary of the method: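 Primary human foreskin fibroblasts exposed to chemicals for 24 h. IP-10 measured by ELISA; changes fitted bidirectionally against DMSO baseline.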

[11] = read-out: Urokinase-type plasminogen activator receptor (uPAR), PLAUR (gene 5329); test: BSK_CASM3C_uPAR: BioMAP Diversity Plus: CASM3C Assay for Urokinase-type plasminogen activator receptor (uPAR) Biomarker Activity (AID 2283054); conditions: primary human coronary artery smooth muscle cells; actives raise or lower the signal;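 further: cell-surface uPAR protein level quantified by ELISA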
[12] = read-out: Vascular cell adhesion molecule 1 (VCAM1), VCAM1 (gene 7412); test: BSK_CASM3C_VCAM1: BioMAP Diversity Plus: CASM3C Assay for Vascular cell adhesion molecule 1 (VCAM1) Biomarker Activity (AID 2283055); conditions: primary human coronary artery smooth muscle cells; actives raise or lower the signal;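 further: VCAM-1 protein level quantified by ELISA on the cells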
[13] = read-out: Collagen III, COL3A1 (gene 1281); test: BSK_hDFCGF_CollagenIII: BioMAP Diversity Plus: hDFCGF Assay for Collagen III Biomarker Activity (AID 2283056); conditions: primary human foreskin fibroblasts; actives raise or lower the signal
Summary of the method: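 Cells: human foreskin fibroblasts, primary. Dosing followed by 24 h incubation, then ELISA for collagen III. Both increases and decreases scored relative to DMSO.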

[14] = read-out: Epidermal growth factor receptor (EGFR), EGFR (gene 1956); test: BSK_hDFCGF_EGFR: BioMAP Diversity Plus: hDFCGF Assay for Epidermal growth factor receptor (EGFR) Biomarker Activity (AID 2283057); conditions: primary human foreskin fibroblasts; actives raise or lower the signal
Summary of the method: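 Primary human foreskin fibroblasts (hDFCGF system), sampled 24 h after dosing; EGFR quantified by ELISA. Bidirectional fit relative to DMSO baseline; SRB total-protein staining in parallel cultures for cytotoxicity.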

[15] = read-out: Interleukin-8 (IL8), CXCL8 (gene 3576); test: BSK_hDFCGF_IL8: BioMAP Diversity Plus: hDFCGF Assay for Interleukin-8 (IL8) Biomarker Activity (AID 2283058); conditions: primary human foreskin fibroblasts; actives raise or lower the signal
Summary of the method: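 IL-8 levels from compound-treated primary human fibroblasts were read by ELISA at 24 h, with DMSO serving as baseline for bidirectional fitting.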

[16] = BSK_hDFCGF_Proliferation: Cell Proliferation Assessment in the BioMAP Diversity Plus: hDFCGF Assay (AID 2283059); conditions: primary human foreskin fibroblasts;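 further: curves fitted for both rise and fall of signal versus DMSO baseline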
Summary of the method: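 Steps: dose primary human dermal fibroblasts (foreskin); […] fix in 10% TCA; stain with 0.1% SRB; read 560 nm; fit gain or loss of signal against DMSO.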

[17] = read-out: Macrophage colony-stimulating factor (MCSF), CSF1 (gene 1435); test: BSK_hDFCGF_MCSF: BioMAP Diversity Plus: hDFCGF Assay for Macrophage colony-stimulating factor (MCSF) Biomarker Activity (AID 2283060); conditions: primary human foreskin fibroblasts; actives raise or lower the signal
Summary of the method: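 M-CSF levels, determined by ELISA, are taken at 24 h after dosing human skin fibroblasts. Responses in either direction are fitted with DMSO serving as the baseline.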

[18] = read-out: TIMP metallopeptidase inhibitor 1 (TIMP1), TIMP1 (gene 7076); test: BSK_hDFCGF_TIMP1: BioMAP Diversity Plus: hDFCGF Assay for TIMP metallopeptidase inhibitor 1 (TIMP1) Biomarker Activity (AID 2283062); conditions: primary human foreskin fibroblasts; actives raise or lower the signal
Summary of the method: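 Fibroblasts from human foreskin are treated with test chemical and harvested at 24 h. TIMP-1 is quantified by ELISA, and gain or loss of signal is scored against DMSO.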

[19] = read-out: Monokine induced gamma interferon (MIG), CXCL9 (gene 4283); test: BSK_hDFCGF_MIG: BioMAP Diversity Plus: hDFCGF Assay for Monokine induced gamma interferon (MIG) Biomarker Activity (AID 2283063); conditions: primary human foreskin fibroblasts; actives raise or lower the signal
Summary of the method: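 MIG signal, determined by ELISA, reflects 24 h chemical exposure of human skin primary fibroblasts. DMSO serves as negative control and baseline.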

[20] = read-out: Matrix Metallopeptidase 1 (MMP1), MMP1 (gene 4312); test: BSK_hDFCGF_MMP1: BioMAP Diversity Plus: hDFCGF Assay for Matrix Metallopeptidase 1 (MMP1) Biomarker Activity (AID 2283064); conditions: primary human foreskin fibroblasts; actives raise or lower the signal
Summary of the method: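 hDFCGF primary fibroblasts (human foreskin); chemical added; 24 h; MMP1 by ELISA; bidirectional fit vs DMSO.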

[21] = read-out: Plasminogen activator inhibitor-1 (PAI1), SERPINE1 (gene 5054); test: BSK_hDFCGF_PAI1: BioMAP Diversity Plus: hDFCGF Assay for Plasminogen activator inhibitor-1 (PAI1) Biomarker Activity (AID 2283066); conditions: primary human foreskin fibroblasts; actives raise or lower the signal
Summary of the method: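 Human foreskin fibroblast primary cells, 24 h chemical exposure; PAI-1 measured by ELISA. Bidirectional fitting relative to DMSO; parallel cultures stained with SRB for total protein to flag overt cytotoxicity.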

[22] = read-out: Intercellular Adhesion Molecule 1 (ICAM1), ICAM1 (gene 3383); test: BSK_KF3CT_ICAM1: BioMAP Diversity Plus: KF3CT Assay for Intercellular Adhesion Molecule 1 (ICAM1) Biomarker Activity (AID 2283067); conditions: primary human keratinocytes with fibroblasts; actives raise or lower the signal
Summary of the method: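 Dose the keratinocyte/fibroblast co-culture, wait 24 h, measure ICAM-1 by ELISA, then fit increases or decreases against DMSO. Cytotoxicity is checked in parallel cultures by SRB total-protein staining.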

[23] = read-out: Interferon-gamma inducible Protein 10 (IP10), CXCL10 (gene 3627); test: BSK_KF3CT_IP10: BioMAP Diversity Plus: KF3CT Assay for Interferon-gamma inducible Protein 10 (IP10) Biomarker Activity (AID 2283068); conditions: primary human keratinocytes with fibroblasts; actives raise or lower the signal
Summary of the method: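 KF3CT co-culture (keratinocytes + foreskin fibroblasts), 24 h compound, IP-10 by ELISA; bidirectional fit vs DMSO baseline.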

[24] = read-out: Interleukin-1 alpha (IL1a), IL1A (gene 3552); test: BSK_KF3CT_IL1a: BioMAP Diversity Plus: KF3CT Assay for Interleukin-1 alpha (IL1a) Biomarker Activity (AID 2283070); conditions: primary human keratinocytes with fibroblasts; actives raise or lower the signal
Summary of the method: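 Chemicals were dosed onto co-cultured human keratinocytes and foreskin fibroblasts, IL-1a was quantified by ELISA at 24 h, and activity was fitted in both directions relative to DMSO controls.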

[25] = read-out: TIMP metallopeptidase inhibitor 2 (TIMP2), TIMP2 (gene 7077); test: BSK_KF3CT_TIMP2: BioMAP Diversity Plus: KF3CT Assay for TIMP metallopeptidase inhibitor 2 (TIMP2) Biomarker Activity (AID 2283071); conditions: primary human keratinocytes with fibroblasts; actives raise or lower the signal
Summary of the method: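 Co-culture of human primary keratinocytes and foreskin fibroblasts, measured 24 h after chemical dosing. TIMP-2 quantified by ELISA and fitted in both directions relative to DMSO. Cytotoxicity checked in parallel cultures by SRB total-protein staining.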

[26] = read-out: C-C motif chemokine 2 (Homo sapiens) (UniProt P13500); test: BSK_KF3CT_MCP1: BioMAP Diversity Plus: KF3CT Assay for Monocyte Chemoattractant Protein 1 (MCP1/CCL2) Biomarker Activity (AID 2283073); conditions: primary human keratinocytes with fibroblasts; actives raise or lower the signal
Summary of the method: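 Keratinocytes and foreskin fibroblasts were co-cultured, dosed with chemical, and sampled 24 h later. MCP-1 was quantified by ELISA, and the endpoint was analyzed with bidirectional fitting using DMSO as negative control.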

[27] = read-out: Matrix Metallopeptidase 9 (MMP9), MMP9 (gene 4318); test: BSK_KF3CT_MMP9: BioMAP Diversity Plus: KF3CT Assay for Matrix Metallopeptidase 9 (MMP9) Biomarker Activity (AID 2283074); conditions: primary human keratinocytes with fibroblasts; actives raise or lower the signal
Summary of the method: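 Human keratinocyte/foreskin fibroblast co-culture; compound added; 24 h; MMP-9 by ELISA; bidirectional fit vs DMSO baseline.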

[28] = read-out: urokinase plasminogen activator (uPA), PLAU (gene 5328); test: BSK_KF3CT_uPA: BioMAP Diversity Plus: KF3CT Assay for urokinase plasminogen activator (uPA) Biomarker Activity (AID 2283075); conditions: primary human keratinocytes with fibroblasts; actives raise or lower the signal
Summary of the method: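 ELISA readout of uPA, analyzed for signal gain or loss relative to DMSO, from a human primary keratinocyte–foreskin fibroblast co-culture measured 24 h after chemical treatment.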

[29] = read-out: CD40, CD40 (gene 958); test: BSK_LPS_CD40: BioMAP Diversity Plus: LPS Assay for CD40 Biomarker Activity (AID 2283076); conditions: primary human HUVEC with PBMC; actives raise or lower the signal
Summary of the method: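 CD40 signal, measured by ELISA, is fitted in both directions relative to DMSO vehicle. The system is an LPS-driven human vascular primary co-culture of endothelial cells and PBMC, sampled 24 h after compound addition.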

[30] = read-out: E-selectin (Homo sapiens) (UniProt P16581); test: BSK_LPS_Eselectin: BioMAP Diversity Plus: LPS Assay for Eselectin Biomarker Activity (AID 2283077); conditions: primary human HUVEC with PBMC; actives raise or lower the signal
Summary of the method: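 Signal of E-selectin, detected by ELISA, served as the endpoint; cells were umbilical vein endothelium with PBMC, read 24 h after treatment. DMSO defined baseline, and both increases and decreases were fitted.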

Measured: outcome

E-selectin (Homo sapiens), sequence (P16581 whole entry, looked up): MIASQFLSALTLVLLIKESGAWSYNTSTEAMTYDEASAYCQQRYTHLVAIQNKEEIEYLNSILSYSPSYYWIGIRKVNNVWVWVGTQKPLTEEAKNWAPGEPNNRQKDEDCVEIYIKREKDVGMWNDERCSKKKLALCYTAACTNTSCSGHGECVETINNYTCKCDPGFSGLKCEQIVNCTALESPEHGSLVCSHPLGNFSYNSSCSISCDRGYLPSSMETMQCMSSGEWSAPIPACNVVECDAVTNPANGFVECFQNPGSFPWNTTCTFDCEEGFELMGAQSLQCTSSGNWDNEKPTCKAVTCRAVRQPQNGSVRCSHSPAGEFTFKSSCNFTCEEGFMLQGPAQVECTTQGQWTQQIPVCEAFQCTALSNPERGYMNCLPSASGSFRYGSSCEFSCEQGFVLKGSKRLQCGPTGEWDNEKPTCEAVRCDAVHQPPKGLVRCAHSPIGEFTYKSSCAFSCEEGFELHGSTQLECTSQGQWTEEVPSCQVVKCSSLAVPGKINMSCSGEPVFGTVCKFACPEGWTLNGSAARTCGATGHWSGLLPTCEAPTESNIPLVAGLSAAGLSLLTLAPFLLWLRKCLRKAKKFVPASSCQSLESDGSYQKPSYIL

CCCC[N+](CCCC)(CCCC)CCCC
inactive: all assays above
